Potency and outcome data for 14 compounds are collected here from PubChem BioAssay (Tox21).

Inconclusive results are not listed. The source made the active and inactive calls. Unless noted, the call rests on the fitted dose curve; in most records, active means well fitted curve in the direction sought with a large enough effect in the repeat runs; inconclusive means weak or mixed curves; inactive means no such curve, though single readings can be large; an effect the other way counts as inactive or inconclusive. Where a SMILES comes first, the peptide text is derived from it.

A short description of assay [1]: qHTS assay to identify small molecule antagonists of the thyroid receptor (TR) signaling pathway - cell viability counter screen (AID 743064). Further: nearly all actives have a fitted effect of over 50% in size. The procedure, abridged: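 GH3.TRE-Luc rat pituitary cells carrying a TRE-luciferase reporter were treated with compound plus 1 nM T3 (final) for 23.5 h at 37 °C. Viability was then read in the same wells by CellTiter-Fluor fluorescence after a further 30 min.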

The test system of assay [2] is thyroid hormone receptor (rat, GH3 cells). In words: qHTS assay to identify small molecule agonists of the thyroid receptor (TR) signaling pathway (AID 743066; calls by dose curve). (qHTS replaces the single test concentration by a dilution series.)
Assay [3] addresses Estrogen receptor (Homo sapiens) (UniProt P03372). The experiment in a line: qHTS assay to identify small molecule antagonists of the estrogen receptor alpha (ER-alpha) signaling pathway (AID 743069; active means well fitted curve in the direction sought with a large enough effect in the signal ratio in the repeat runs, not every such curve was filed as active; the % refers to the signal ratio). In outline:
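Fluorescence intensity from a beta-lactamase FRET substrate served as the read-out. Cells: HEK293 with stably integrated ER-alpha-UAS-bla reporter. Agonist 17beta-estradiol was co-added with compounds; incubation 18 hr at 37C, substrate 2 hr at room temperature.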

Assay [4] can be described thus: qHTS assay to identify small molecule antagonists of the estrogen receptor alpha (ER-alpha) signaling pathway - cell viability counter screen (AID 743074; calls by dose curve; further: nearly all actives have a fitted effect of over 45% in size).
In assay [5] the target is Estrogen receptor (Homo sapiens) (UniProt P03372). In words: qHTS assay to identify small molecule agonists of the estrogen receptor alpha (ER-alpha) signaling pathway (AID 743075; calls by dose curve).
Estrogen receptor (Homo sapiens), sequence (P03372 whole entry, looked up): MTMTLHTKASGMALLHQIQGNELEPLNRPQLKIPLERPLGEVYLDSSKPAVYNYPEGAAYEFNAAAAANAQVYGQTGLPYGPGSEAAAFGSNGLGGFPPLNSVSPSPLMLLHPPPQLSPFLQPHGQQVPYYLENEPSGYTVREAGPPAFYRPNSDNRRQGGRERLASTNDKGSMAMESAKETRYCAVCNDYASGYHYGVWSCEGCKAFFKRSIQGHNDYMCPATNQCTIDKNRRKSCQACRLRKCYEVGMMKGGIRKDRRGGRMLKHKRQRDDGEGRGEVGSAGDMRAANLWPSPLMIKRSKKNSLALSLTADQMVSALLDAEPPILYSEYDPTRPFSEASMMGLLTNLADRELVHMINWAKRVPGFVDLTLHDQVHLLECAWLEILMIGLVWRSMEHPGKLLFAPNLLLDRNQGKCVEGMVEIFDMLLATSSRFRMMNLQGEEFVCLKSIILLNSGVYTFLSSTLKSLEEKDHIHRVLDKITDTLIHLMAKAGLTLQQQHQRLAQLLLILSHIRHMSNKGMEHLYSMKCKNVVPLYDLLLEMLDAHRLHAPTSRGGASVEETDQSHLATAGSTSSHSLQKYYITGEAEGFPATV
The target is the same in assay [6]. In words: qHTS assay to identify small molecule agonists of the estrogen receptor alpha (ER-alpha) signaling pathway using the BG1 cell line (AID 743079). Further: nearly all actives have a fitted effect of over 20% in size.
Assay [7] in a line: qHTS assay to identify small molecule antagonists of the estrogen receptor alpha (ER-alpha) signaling pathway using the BG1 cell line - cell viability counter screen (AID 743081).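 Further: compound given together with 17beta-estradiol as the ER stimulus; series mostly up to about 70 µM; nearly all actives have a fitted effect of over 45% in size.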
In a further assay the target is Aromatase (Homo sapiens) (UniProt P11511). In words: qHTS assay to identify aromatase inhibitors (AID 743083). Further: series mostly up to about 70 µM; nearly all actives have a fitted effect of over 55% in size.
Aromatase (Homo sapiens), sequence (P11511 whole entry, looked up): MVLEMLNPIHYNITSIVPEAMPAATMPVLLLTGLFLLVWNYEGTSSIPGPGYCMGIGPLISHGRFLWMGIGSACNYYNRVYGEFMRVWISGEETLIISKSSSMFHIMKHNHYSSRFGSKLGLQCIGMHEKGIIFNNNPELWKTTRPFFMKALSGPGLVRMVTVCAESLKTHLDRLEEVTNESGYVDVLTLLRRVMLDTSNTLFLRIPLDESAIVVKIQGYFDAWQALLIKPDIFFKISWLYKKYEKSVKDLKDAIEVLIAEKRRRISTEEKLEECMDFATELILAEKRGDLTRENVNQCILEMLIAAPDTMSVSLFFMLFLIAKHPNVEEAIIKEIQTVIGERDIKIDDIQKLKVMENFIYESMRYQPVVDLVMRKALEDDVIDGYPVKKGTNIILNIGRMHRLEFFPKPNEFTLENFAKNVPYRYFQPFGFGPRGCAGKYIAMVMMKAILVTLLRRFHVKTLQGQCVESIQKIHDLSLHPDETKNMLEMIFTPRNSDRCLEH
Assay [8] can be described thus: qHTS assay to identify aromatase inhibitors - cell viability counter screen (AID 743084).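 Further: cells stimulated with testosterone during compound exposure; nearly all actives have a fitted effect of over 55% in size.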
Assay [9] in a line: qHTS assay to identify small molecule that activate the aryl hydrocarbon receptor (AhR) signaling pathway - cell viability counter screen (AID 743086). Further: series mostly up to about 70 µM; nearly all actives have a fitted effect of over 45% in size. The procedure, abridged: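 Cytotoxicity counter screen: CellTiter-Fluor signal (30 min, 37 C) in 4000 HepG2 cells/well carrying the DRE-luciferase reporter, following 24 h compound exposure at 37 C.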
In assay [10] the target is Peroxisome proliferator-activated receptor gamma (Homo sapiens) (UniProt P37231). In words: qHTS assay to identify small molecule agonists of the peroxisome proliferator-activated receptor gamma (PPARg) signaling pathway (AID 743094; active means well fitted activation curve with a large enough effect in the signal ratio in the repeat runs, not every such curve was filed as active; the % refers to the signal ratio). In outline:
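Cells from the PPARg UAS-bla HEK293H line are plated and incubated 5 h at 37C. Compounds in DMSO are pinned in and left 17 h at 37C. LiveBLAzer B/G substrate is then added for 1 h at room temperature before fluorescence is measured.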

Assay [11] shares this target. In words: qHTS assay to identify small molecule antagonists of the peroxisome proliferator-activated receptor gamma (PPARg) signaling pathway (AID 743191; calls by dose curve; further: series mostly up to about 63 µM; nearly all actives have a fitted effect of over 30% in size). In outline: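 Beta-lactamase reporter under UAS control in HEK293H PPARg-bla cells; compound treatment 17 h at 37C. Read-out: fluorescence intensity after 1 h room-temperature incubation with LiveBLAzer B/G FRET substrate.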

Assay [12] in a line: qHTS assay to identify small molecule antagonists of the peroxisome proliferator-activated receptor gamma (PPARg) signaling pathway - cell viability counter screen (AID 743194). Further: nearly all actives have a fitted effect of over 55% in size. In outline: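 Viability was measured as CellTiter-Glo luminescence in GeneBLAzer PPARg UAS-bla HEK293H cells. These cells had been exposed 17 h at 37 C to compounds together with rosiglitazone at 50 nM final, with the beta-lactamase readout taken in the same wells.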

Assay [13] can be described thus: qHTS assay for small molecule agonists of the antioxidant response element (ARE) signaling pathway (AID 743202; active means well fitted activation curve with a large enough effect in the signal ratio in the repeat runs, not every such curve was filed as active; the % refers to the signal ratio; further: potency means the concentration at half of the fitted maximal effect). In outline:
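Beta-lactamase reporter activity, read as fluorescence intensity, reflects ARE/Nrf2 pathway induction in HepG2 cells after 16 h compound exposure at 37 C; substrate loading was 2 h at room temperature.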

A short description of assay [14]: qHTS assay for small molecule agonists of the antioxidant response element (ARE) signaling pathway - cell viability counter screen (AID 743203; calls by dose curve; further: nearly all actives have a fitted effect of over 55% in size). The procedure, abridged: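 Cytotoxicity was tested in parallel with the ARE reporter screen. ARE-bla HepG2 cells were exposed to compounds for 16 hrs, and viability was taken from CellTiter-Glo luminescence.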
Assay [15] can be described thus: qHTS assay for small molecule activators of the heat shock response signaling pathway - cell viability counter screen (AID 743209). Further: nearly all actives have a fitted effect of over 50% in size. The procedure, abridged:
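Cytotoxicity counter screen run in parallel with the HSE beta-lactamase reporter, using the same wells. HeLa HSE-bla cells received compound for 5 h at 37 C; ATP-based CellTiter-Glo luminescence was measured after 30 min at room temperature.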

In assay [16] the target is Aryl hydrocarbon receptor (Homo sapiens) (UniProt P35869). In words: qHTS assay to identify small molecule that activate the aryl hydrocarbon receptor (AhR) signaling pathway (AID 743085).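 Further: HG2L7.5c1 human HepG2 liver cells with stably integrated DRE-driven firefly reporter; series mostly up to about 70 µM; nearly all actives have a fitted effect of over 15% in size.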 The procedure, abridged: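 HepG2 cells (HG2L7.5c1) stably carrying a firefly luciferase reporter driven by 20 dioxin responsive elements were exposed to compound for 24 h at 37C after a 5 h settling period; luminescence rise (ONE-Glo) indicated activation.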
Aryl hydrocarbon receptor (Homo sapiens), sequence (P35869 whole entry, looked up): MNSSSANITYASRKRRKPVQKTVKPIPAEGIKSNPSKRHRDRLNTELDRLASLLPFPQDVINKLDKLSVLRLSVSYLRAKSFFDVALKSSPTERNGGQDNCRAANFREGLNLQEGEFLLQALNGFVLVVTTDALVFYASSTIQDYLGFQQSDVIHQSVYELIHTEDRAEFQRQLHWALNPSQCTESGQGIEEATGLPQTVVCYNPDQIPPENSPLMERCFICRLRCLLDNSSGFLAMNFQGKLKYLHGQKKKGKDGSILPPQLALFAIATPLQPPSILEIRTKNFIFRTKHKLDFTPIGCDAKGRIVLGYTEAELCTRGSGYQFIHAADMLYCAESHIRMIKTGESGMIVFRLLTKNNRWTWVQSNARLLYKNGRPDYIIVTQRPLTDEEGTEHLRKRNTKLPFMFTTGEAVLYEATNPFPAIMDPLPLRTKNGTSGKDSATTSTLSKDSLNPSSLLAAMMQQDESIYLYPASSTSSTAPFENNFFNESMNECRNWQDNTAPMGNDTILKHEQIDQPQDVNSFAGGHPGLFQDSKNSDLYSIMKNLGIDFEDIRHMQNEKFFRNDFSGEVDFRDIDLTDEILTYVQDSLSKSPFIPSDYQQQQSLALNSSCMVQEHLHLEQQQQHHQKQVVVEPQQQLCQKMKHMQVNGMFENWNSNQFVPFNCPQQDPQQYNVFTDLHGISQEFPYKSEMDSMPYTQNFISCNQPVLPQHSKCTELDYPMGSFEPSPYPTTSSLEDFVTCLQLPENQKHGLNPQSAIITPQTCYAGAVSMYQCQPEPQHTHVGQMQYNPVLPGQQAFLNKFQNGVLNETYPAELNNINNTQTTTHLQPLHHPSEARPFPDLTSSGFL

The nature of assay [17]: qHTS assay for small molecule activators of the heat shock response signaling pathway (AID 743210; active means well fitted activation curve with a large enough effect in the signal ratio in the repeat runs, with a control signal flat, not every such curve was filed as active; the % refers to the signal ratio;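 further: HeLa cells with beta-lactamase reporter driven by heat shock elements; series mostly up to about 63 µM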). The procedure, abridged: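 Fluorescence from a cleaved B/G FRET substrate (2.5 h, room temp) reports HSE-driven beta-lactamase in HeLa cells treated 5 h at 37 C with DMSO-dissolved compounds.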
Assay [18] in a line: qHTS assay to identify small molecule antagonists of the thyroid receptor (TR) signaling pathway (AID 743065). Further: nearly all actives have a fitted effect of over 55% in size. Further: potency means the concentration at half of the fitted maximal effect. The procedure, abridged: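 Antagonism measured as loss of luciferase signal in GH3 cells stably carrying a TRE-luciferase reporter, co-treated with compound and T3 (1 nM final) for 23.5 h at 37 C. Viability was read in the same well by CellTiter-Fluor.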
Assay [19] is described as follows: qHTS assay to identify small molecule antagonists of the estrogen receptor alpha (ER-alpha) signaling pathway using the BG1 cell line (AID 743080; calls by dose curve;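 further: BG1 cells stimulated with 17beta-estradiol alongside compound; series mostly up to about 70 µM; nearly all actives have a fitted effect of over 25% in size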). The procedure, abridged: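 Luminescence from a 4×ERE-luciferase reporter in BG1-Luc-4E2 cells served as read-out. Cells, pre-cultured 5 days in stripped-serum phenol-red-free medium, were exposed to compound with 17beta-estradiol co-stimulation for 21.5 h at 37 C.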

Peroxisome proliferator-activated receptor gamma (Homo sapiens), sequence (P37231 whole entry, looked up): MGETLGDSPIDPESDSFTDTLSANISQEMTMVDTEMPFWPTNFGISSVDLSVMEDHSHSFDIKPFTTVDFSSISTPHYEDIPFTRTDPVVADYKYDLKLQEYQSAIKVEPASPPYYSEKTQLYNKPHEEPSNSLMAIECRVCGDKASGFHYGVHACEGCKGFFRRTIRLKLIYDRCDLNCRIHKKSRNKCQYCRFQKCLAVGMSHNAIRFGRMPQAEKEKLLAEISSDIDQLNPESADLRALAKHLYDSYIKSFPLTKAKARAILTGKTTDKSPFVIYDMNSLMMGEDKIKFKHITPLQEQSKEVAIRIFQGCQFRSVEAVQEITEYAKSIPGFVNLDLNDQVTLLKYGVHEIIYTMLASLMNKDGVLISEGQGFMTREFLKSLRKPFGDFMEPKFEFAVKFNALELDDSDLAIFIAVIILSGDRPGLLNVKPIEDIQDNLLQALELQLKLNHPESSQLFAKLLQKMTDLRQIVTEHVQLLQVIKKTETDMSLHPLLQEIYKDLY

Turning to `OC[C@H]1O[C@@H](O[C@@H]2[C@@H](CO)O[C@](O)(CO)[C@H]2O)[C@H](O)[C@@H](O)[C@H]1O`, the Potency result in assay [1], in assay [5], in [6], in assay [7], in [8] and in [9] was “inactive” in each case. In addition, the Potency entry in [10], in assay [13] and in assay [15] was “inactive” throughout. In addition, the result (in assay [2]; in assay [3]; in assay [4]; with Aromatase (Homo sapiens); in assay [11]; in assay [12]) was inactive. Further, the compound was called inactive in assay [14].

As for `CC(=O)C(C)O` (centres undefined), the Potency result in assay [1], in assay [7], in assay [8], in assay [16], in assay [9] and in assay [10] was “inactive” in each case. Besides, the Potency result in assay [13] and in [15] was “inactive” each time. Further, the call (in assay [4]; in the assay with Aromatase (Homo sapiens); in assay [11]; in [12]; in assay [14]) was inactive.

Regarding `CC(=O)N[C@@H](CO)C(=O)N[C@@H](CC(=O)O)C(=O)N[C@@H](CCCCN)C(=O)N1CCC[C@H]1C(=O)O` (Ac-SDKP-OH), the result in assay [11], in assay [12], in [14] and in assay [17] was inactive. The Potency entry in assay [13] and in assay [15] was “inactive” each time.

`COc1cc2c(cc1OC)CN(C(=O)[C@H](C)N[C@@H](CCc1ccccc1)C(=O)O)[C@H](C(=O)O)C2`: the compound was called inactive in assay [12], in [14] and in assay [17]. The Potency entry in assay [13] and in assay [15] was “inactive” in each case.

For `CN(C)CCCO[C@@H]1[C@H]2OC(C)(C)O[C@H]2O[C@@H]1C(O)CO` (some centres undefined), the compound was called inactive (in [2]; in assay [3]; in [4]; with Aromatase (Homo sapiens); in [12]; in assay [14]). Further, the Potency result in assay [5], in [6], in [7], in assay [8], in [16] and in assay [9] was “inactive” each time. Moreover, the Potency entry in [10], in assay [13] and in [15] was “inactive” in each case.

Turning to `CCC(=O)Oc1ccc2c(c1)CC[C@@H]1[C@@H]2CC[C@@]2(C)[C@H]1C[C@@H](OC(=O)CC)[C@@H]2OC(=O)CC`, the outcome in assay [11], in assay [12] and in assay [14] was inactive. Moreover, the Potency entry in assay [13] and in assay [15] was “inactive” throughout.

For the compound `Cn1c(=O)c2[nH]c(Br)nc2n(C)c1=O`, in [18], the Potency was 26.6 µM (active). Further, the compound was classed as inactive (in assay [2]; in [4]; in the assay with Aromatase (Homo sapiens); in assay [12]; in assay [14]; in assay [17]). Moreover, the Potency entry in assay [7], in assay [8], in assay [16], in [9], in assay [10] and in [13] was “inactive” each time. The Potency entry in assay [15] was “inactive”.

As for `O=C1OCCO1`, the compound was classed as inactive (in [2]; in assay [3]; in assay [4]; in assay [19]; with Aromatase (Homo sapiens); in assay [11]). Besides, the outcome in assay [14] and in [17] was inactive. Moreover, the Potency result in assay [5], in assay [6], in assay [7], in assay [8], in [9] and in assay [10] was “inactive” in each case. The Potency result in assay [15] was “inactive”.

In the case of `CC(C)C[C@@H]1[C@H](c2ccccc2)OC(=O)N1CCCN1CCCCCC1`, the call in assay [11], in assay [12], in [14] and in assay [17] was inactive. In addition, the Potency result in assay [13] and in assay [15] was “inactive” throughout.

For `OCC(O)CN1CCN(c2ccccc2)CC1` (centres undefined), the Potency result in assay [18], in assay [7], in assay [8], in assay [16], in [10] and in [13] was “inactive” throughout. For the same compound, the Potency result in [15] is “inactive”. The compound was called inactive (in [2]; in assay [4]; with Aromatase (Homo sapiens); in [11]; in [12]; in assay [14]). The result in [17] was inactive.

As to `COc1cc(/C=C/C(N)=O)cc(OC)c1OC`, the outcome in assay [12] and in assay [14] was inactive. Also, the Potency entry in assay [13] and in assay [15] was “inactive” throughout.

Take `OC1(c2ccc(Cl)cc2)CCNCC1`: the result in assay [11], in assay [12], in assay [14] and in assay [17] was inactive. For the same compound, the Potency entry in assay [13] and in assay [15] was “inactive” each time.

As to `O=C(CCCl)NCCc1ccccc1`, the compound was called inactive in assay [12], in [14] and in [17]. Besides, the Potency entry in [13] and in assay [15] was “inactive” throughout.

Take `CCOC(CN1CCN(CC(C)C(=O)c2ccccc2)CC1)c1ccccc1` (centres undefined): the compound was called inactive in [2], in assay [4], in [12] and in [17]. For the same compound, the Potency entry in assay [7], in [8], in [16], in assay [10] and in assay [15] was “inactive” each time. In assay [13], the Potency was 10.3 µM (active).
